Source: the supplement of paper PMC12632987
Over roughly 4,500 sequences, “median log2 fold change of GCK-ALFA target abundance (FLAG IP / Myc IP barcode read proportion)” has its median near 0.078; the lowest 2% begin near -0.6. The sample as a whole holds a higher share of the lowest values than the screen did.

B1: GBRAP_150_3939 (protein)
chain: DLEELLLLAQGIETDLELALEPGFDKLKLAERALELAKDIAKESDEELKKLAEELIKLLEEAIKAIKAGAEEKEIQKLLEEALRKARELIEEIEKKIEEE
B2: GBRAP_9_7172 (protein)
chain: LKAAAAAAIAELREARDFILEIAPEAAAGAVDAAFDALIAALEAARADPTVTPEQFEATLAAGFAAIRAAAAAHLSPEVAAAVETEMLTVRDIADEKLDE
B3: GBRAP_95_7026 (protein)
chain: EDDQLLVDSLTEVLETYVDLGDEERAREAARRLVRALRENGILPLPKSISVEAAKLILEVALEELDLEELEALAKQLIEATKDEEVRKYAEAKIAEKRAR
B4: GBRAP_52_6042 (protein)
chain: MEERMRELAEEILALYLEGREEEARKLIREAVETLSEEELKLLGEALAELAREAPPEHLDAYMQAAFDLADALEEAGYDEVLADDLEARVAAAAVENLKR
B5: GBRAP_52_6034 (protein)
chain: MRERMRRLAEEAVALALAGDEEGAKALIKEAVETLSEEELKLLGEELARLAREAAPEDLDAIMEVAFWLADALIEAGYDEVFADDLEARVARAAVENLQA
B6: GBRAP_52_6035 (protein)
chain: MEERMRELARRIVELLLAGREEEARRLIREAVETLSEEELKLLGEELARLAREAAPEDLDAIMEAAFLLADALEEGGYDEVLADDLLARVAAAAVANLQA
B7: GBRAP_160_4751 (protein)
chain: SEALKKLKEEVKKIFEEGIEMLKEVPAEEAPTVLRGVMGEVLMEVFSSEAASDELEEEVGEVVDKAEAEAAANANAPVEYHIELLEKAKKEILEIIEKEI
B8: GBRAP_52_6275 (protein)
chain: MEEEAERLAEEFIRVALEGSEEEIREFARRLVEEKSEELIARVLEIVVEKAEELNAEEIEKLLEAVLILEGELEEAGRDPLPAQDAAARLAKLHEEKLKE
B9: GBRAP_78_6606 (protein)
chain: EVEELLEEAIELLSKAAKLLKELPPEVRDELMDLLVEAMSLLLESIEEGPNLKLLEEALKHVEEAIELLKKEKTPEAEKIIKLLEEAKEKIEKAIKLLKK
B10: GBRAP_184_5238 (protein)
chain: KVLEVTVEAADAEELRAKLEAVFAEAEAAGARVRLDVLVEELTPEKVDVLTEEIARMAAAGLLDLVEVTSSTPIAEEHIDRLVAAADAAGVRLVIAEPDE
B11: GBRAP_57_6464 (protein)
chain: MSPLEKALEHFEKAIKLIEEGASLEEILEEVEKGLEELDHTLLLDILLLLDPSARSDLSREELRERLLELVRRYLEEKGREEALKALKLMAGQVEMALTE
B12: GBRAP_125_3136 (protein)
chain: KRAALLALAEALARAMGFSEEEIAEIRRLAEAHDPAQTIVAIFLAAGAEEAAELAAEVLDKLSEEEIAALRALAEAARDLPLEEAVARLLAALKEAKAKL
B13: GBRAP_52_6252 (protein)
chain: MRARLRADAREILELVKEGREEEARRLAREIAETYNEEELRLFIDEFAALAAEAPKEDIDDVWRAAEILAEALEEAGWEEVLVDDALARTAAALVKVEAK
B14: GBRAP_184_5187 (protein)
chain: MVVEEELEIEDVAEARAKIAAIGERIAGKKAKLRVIVKAKKITVEIARTIMEGLGAIKAAGNATDITVELVGEMSEEVIDTAVELAKKAGIRVVIAMSEE
B15: GBRAP_11_2656 (protein)
chain: KKEAYKKAAELAEEAAKALQKLIEEGVDDEELIEKLRKLIEELKKLAEEELDEADKKEVEVVVELFEEFLADEENRLQLAEELLAGLRVLAGNFQLKADE
B16: GBRAP_84_7006 (protein)
chain: EREEEIVKLTKEILEKGSIELKALLLTYLILKNENKAATLALNDLLKEDPEAAVEALDRATEAYEEGKEEEVEKELKEKAKKEGKEVAELVEKLIKLLEE
B17: GBRAP_84_7005 (protein)
chain: SREEEIVEITAEILEKASIETKALLLTYLILKNANKAATLALNDLLEEDPEAAVEALDRATEAYEEGKEEEVEKELLEKAKEEGEELAELVERLLELLKE
B18: GBRAP_84_7007 (protein)
chain: SREQEILEITNKILEKGSIELKKKLLTYLILKNENKAATLALNYLLEEDPEAAVEALDEATEAYEEGKEEEVRKELLELAKKEGEEVYALVEELLELIDE
B19: GBRAP_166_4935 (protein)
chain: SLEKIYEETKKKVIELAKKALTADEEERIDLAIEIEELLKEAKEKGLTPEQLKEILLEALKELEEDPEVAEFLLRMILAASEMDEELQDVILEALEEFKK
B20: GBRAP_128_3437 (protein)
chain: AQEELLQEALELLDEIVESDVETAAELAKQLAELLGQLDEESRDEVVEYFEEKAKELTEEKLEAVADALREQVPQLDADTANAVNEMIVILGEQILELEE
B21: GBRAP_160_4322 (protein)
chain: KEELEELEKRIKEIAEEAKKMIKGQSAEEKITIVKVALGDIILEVESNPAVSDELEDKVAEIADAAEAYLDAHPDLSEEEVIALLEEAVKKILELIKEEK
B22: GBRAP_137_3640 (protein)
chain: MKVTIRVERHEDLVEITITVDDPEKAEEVAELITDLAVAHGALAISVEIKEDGTLEAVIWVPVERAEALIAAIVDALQSKFGATVTVEDLDTGEVRTYTP
B23: GBRAP_184_5202 (protein)
chain: AIVERTIEFENEEELKEKLKELLEELKGFKGTVYIHVEAPEITEEMAKLLIEFVKEIKENGYATEIIVDIEGEVSEEVRDLLLDEFAKIGAKVVIALSEE
B24: GBRAP_11_2682 (protein)
chain: RKEALERAAELAERAAELAERLLEEGVDNEELLEELRRALEELRRLVKEHLDEAHRTLVEIAEEELEEALADPENAAAHIERLLAAARVLRYNLEEELEE
B25: GBRAP_125_3139 (protein)
chain: MKAELLALAEALARALGYSEEEIAELRRLGEAHDPAQTIIAILLAEGFEELAELAREVLPKLTPEEIAELRALAESLRDKSREELRAALLAKLKELKAKQ
B26: GBRAP_128_3300 (protein)
chain: MDPALRAEVEALVETIRTGDPAARRAAAEALAALMGSVNDEDAEAIADIIEAAIPELSAEALEILADVLDAARPQLTPEKAALAADVASAALLAAEELAE
B27: GBRAP_52_6059 (protein)
chain: MEERIEELARRIAEAIAAGDLERALELLRRAIKELSVEEIRRMLELAAERVAKLGEEAHERFVELLEEAEELMKEAGISEEEAELIVGDAEAALARAVAA
B28: GBRAP_52_6151 (protein)
chain: AAARAAAYAREFVAAVRAGDEEKARAIMKEIAATLDDEEIALFLREVARLVAGLSPEDRERVVEAVLEFEDIAVAAGHDEDILSYETARVAGAAYEALQR
B29: GBRAP_52_6154 (protein)
chain: MEERAREYAERFVAAVKAGDEEEARAIMEEIAATLDDEEIALFLEHVAELVAGLSPEDRERVVEAVLEFEDIAEAAGHDPELLSYHTARVAGAAYAALQA
B30: GBRAP_52_6153 (protein)
chain: ARERAREYAEAFVAAVKAGDEERARAIMEEIAATLNDEEIELFLEEVARLVEGLTPEERERVVEAVLEFEDIAVAAGHDEELLSYHTARVAGAAYDALQK

Each binder was assayed against GABARAP, O95166 (assay: median log2 fold change of GCK-ALFA target abundance (FLAG IP / Myc IP barcode read proportion) (log2 ratio); each designed protein is fused to an ALFA-tag nanobody in HEK293 cells to bring the named protein to FLAG-tagged glucokinase (GCK); Myc marks an untargeted standard; higher = target protein stabilised (more abundant)). Conditions: target protein: 3xFLAG-MCP-GCK-ALFA reporter; HEK293 landing pad (RPLP).
Chain of GABARAP, O95166 (O95166 whole entry, the tested form may be a part): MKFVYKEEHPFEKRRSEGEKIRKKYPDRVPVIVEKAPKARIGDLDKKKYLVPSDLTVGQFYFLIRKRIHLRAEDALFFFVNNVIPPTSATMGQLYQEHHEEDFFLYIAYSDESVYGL
Summary of the method: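 Binders fused to an ALFA nanobody were recombined as a library into HEK293 landing-pad cells, which were induced with 2 μg mL^−1 doxycycline and then transfected to express a FLAG-tagged target and a Myc-tagged standard. After 48 h, circular RNA barcodes recovered by anti-FLAG and anti-Myc immunoprecipitation of lysates were reverse transcribed, amplified and sequenced. Each binder's target abundance is the median log2 ratio of FLAG to Myc barcode read proportions, from barcodes present at ≥10^−7 in both replicates, binders carrying ≥3 barcodes per replicate, a 10^−6 pseudocount and pooled replicates.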

Row | Binder | median log2 fold change
1 | B1 | 0.139
2 | B2 | -0.00921
3 | B3 | 0.182
4 | B4 | -0.435
5 | B5 | -0.573
6 | B6 | -0.612
7 | B7 | -0.117
8 | B8 | 0.0823
9 | B9 | -0.743
10 | B10 | 0.168
11 | B11 | 0.249
12 | B12 | -0.351
13 | B13 | -0.272
14 | B14 | 0.57
15 | B15 | 0.336
16 | B16 | -0.666
17 | B17 | -0.259
18 | B18 | -0.316
19 | B19 | 0.184
20 | B20 | -0.0498
21 | B21 | 0.161
22 | B22 | -0.0441
23 | B23 | -0.159
24 | B24 | -0.882
25 | B25 | 0.207
26 | B26 | -0.00271
27 | B27 | 0.0176
28 | B28 | 0.0301
29 | B29 | 0.0811
30 | B30 | -0.742
